# Measurements taken from PubChem BioAssay (NCI).
# This is part of a sample that, as a whole, favours compounds with a hit. Of some 83,000 tested, about 20% had one in any assay.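 Testing used 96-well plates and a 48-hour single-concentration exposure. Example: -40 means 40% of the starting cells died.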 Values without a mark were called inactive. Activity calls are given as the source filed them. How the source made its calls: active means growth percent below 10; inactive means the rest.
# Experiments:
# Experiment in all cases: NCI-60 one-dose screen, 48 h (100 = growth as untreated, 0 = no growth, -100 = all killed)
# Settings in all cases: 10 µM
# DU-145 prostate = system: DU-145 prostate
# K-562 leukemia = system: K-562 leukemia
# MALME-3M melanoma = system: MALME-3M melanoma
# MDA-MB-231 breast = system: MDA-MB-231 breast
# RXF 393 renal = system: RXF 393 renal
# SF-268 CNS = system: SF-268 CNS
# SF-295 CNS = system: SF-295 CNS
# SF-539 CNS = system: SF-539 CNS
# UACC-257 melanoma = system: UACC-257 melanoma
# M14 melanoma = system: M14 melanoma
# HCT-15 colon = system: HCT-15 colon
# HT29 colon = system: HT29 colon
# SNB-75 CNS = system: SNB-75 CNS
# SNB-19 CNS = system: SNB-19 CNS
# U251 CNS = system: U251 CNS
# PC-3 prostate = system: PC-3 prostate
# SK-MEL-5 melanoma = system: SK-MEL-5 melanoma
# UACC-62 melanoma = system: UACC-62 melanoma
# LOX IMVI melanoma = system: LOX IMVI melanoma
# SK-MEL-28 melanoma = system: SK-MEL-28 melanoma
Compound,growth (DU-145 prostate),growth (K-562 leukemia),growth (MALME-3M melanoma),growth (MDA-MB-231 breast),growth (RXF 393 renal),growth (SF-268 CNS),growth (SF-295 CNS),growth (SF-539 CNS),growth (UACC-257 melanoma),growth (M14 melanoma),growth (HCT-15 colon),growth (HT29 colon),growth (SNB-75 CNS),growth (SNB-19 CNS),growth (U251 CNS),growth (PC-3 prostate),growth (SK-MEL-5 melanoma),growth (UACC-62 melanoma),growth (LOX IMVI melanoma),growth (SK-MEL-28 melanoma)
c1ccc(CSc2ncccc2-c2nnc(SCCN3CCOCC3)o2)cc1,112%,117%,111%,114%,123%,107%,106%,132%,147%,108%,105%,111%,79.6%,115%,117%,111%,102%,113%,108%,107%
COc1cc2cc(Oc3ccc(NC(=O)Nc4cccc(C(F)(F)F)c4)cc3)c(C)nc2cc1OC,26.7%,11.5%,7.22% (active),-8.32% (active),-13.1% (active),29.2%,-15% (active),11.7%,-14.5% (active),22.7%,15.2%,6.55% (active),13%,31.4%,-85.7% (active),0.0827% (active),-86.1% (active),14.5%,9.78% (active),26.7%
CC(CN(C)C)Oc1ccccc1NC1=C(Cl)C(=O)C(Nc2ccccc2OC(C)CN(C)C)=C(Cl)C1=O (stereo not given),-99.3% (active),-11.2% (active),-76.6% (active),-77.5% (active),-90.7% (active),-81.8% (active),30.6%,-98% (active),-91.8% (active),-65% (active),-79% (active),-70.1% (active),35%,3.85% (active),-84.2% (active),3.47% (active),-95.8% (active),-84.5% (active),-80.6% (active),-64.9% (active)
CC[C@@H](C(=O)[C@@H](C)[C@@H](O)[C@H](C)[C@@H]1O[C@@H]([C@@H](CC)C(=O)O)CC[C@@H]1C)C1O[C@]2(C=CC(=O)[C@]3(CC[C@@](C)([C@H]4CC[C@](O)(CC)[C@H](C)O4)O3)O2)[C@H](C)C[C@@H]1C (stereo not given in full),48%,13.8%,-64.8% (active),30.3%,25.8%,50.6%,4.02% (active),16.2%,42.9%,9.56% (active),23.8%,30.5%,19.2%,11.6%,24%,27.4%,-91.7% (active),-32.5% (active),35.4%,-81.2% (active)
COc1cc(-c2nn(-c3cccc(NC(=O)NCCNC(=O)c4ccccc4)c3)cc2-c2ccncc2)ccc1Cl,23%,5.31% (active),-9.9% (active),25.9%,-23.4% (active),27.7%,-56.9% (active),-12.9% (active),17.1%,-5.48% (active),9.91% (active),5.63% (active),33.4%,35.3%,25.3%,6.41% (active),-72.7% (active),21.9%,2.52% (active),7.24% (active)
CCCCCCCCCCOC(c1ccccc1)c1ccccc1,105%,85.6%,95.7%,88.4%,94.2%,94.2%,89.6%,102%,102%,90.9%,81.1%,66.7%,95.1%,96%,94.2%,83.5%,104%,81.5%,79.6%,96.2%
Cc1ccc(-n2nnnc2N)c(C)c1,122%,115%,119%,110%,143%,114%,96.7%,123%,108%,104%,106%,123%,101%,113%,99.5%,105%,115%,96.4%,93.8%,112%
COc1ccc(-c2csc(NC(=O)c3ccc(Cc4n[nH]c(=O)c5cccnc45)cc3)n2)cc1,108%,82.9%,86.8%,79.7%,72.4%,97.1%,86.6%,87.1%,94.5%,103%,85.8%,104%,82.6%,89.8%,99.1%,77.9%,85.7%,74.5%,90.3%,95.2%
